A number with no mark means an inactive call. Inconclusive results are not listed. Activity calls are given as the source filed them. Unless noted, the call rests on the fitted dose curve; in most records, active means well fitted curve in either direction with a large enough effect (not every such curve was filed as active); inconclusive means small, poorly fitted or top-dose-only effect, or another doubt; inactive means flat fitted curve, though single readings scatter. A value given as a limit tells only on which side of the number the result lay.

Among the data in PubChem BioAssay (NCATS) are Potency, activity change, negative = inhibition and activity, negative = inhibition values, retold here.

The target of assay [1] is Lysosomal acid glucosylceramidase (Homo sapiens) (UniProt P04062). Put plainly: Glucocerebrosidase-p2 (AID 348; in the data active means potency below about 10 µM; further: potency means the concentration at half of the fitted maximal effect). The following applies: purified GBA, blue fluorogenic substrate, 40 min. The method, boiled down: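 Normal human glucocerebrosidase (0.2 nM) with blue fluorogenic substrate (80 uM final) in citrate/phosphate pH 5.9 with 10mM sodium taurocholate, 0.01% tween-20; 40 min RT, NaOH/glycine stop; fluorescence Ex 365/Em 440; AC50 from a titration from 0.6 nM upwards.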

The nature of assay [2]: AP1 Signaling Pathway (AID 357).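 Further: ME-180 reporter cells stimulated with EGF at its EC50 level; on the % scale 0 is the no-effect control and ±100 the full control effect.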 As to conditions: ME-180 AP-1-bla reporter, EGF-induced, beta-lactamase ratio, 5 h; at 7.69 µM (top of the series) unless noted. The method, boiled down: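 A ratiometric CCF4 readout (405 nm excitation; 460 and 530 nm emission) quantified AP-1-driven beta-lactamase in ME-180 cells after 5 h with compound and EC50 EGF; AC50 values were derived for activators and inhibitors.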

For assay [3], the target named is Cytochrome P450 1A2 (Homo sapiens) (UniProt P05177). As to the kind of experiment: p450-cyp1a2 (AID 410; calls by dose curve; further: potency means the concentration at half of the fitted maximal effect;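 on activity change, negative = inhibition: -100% = full effect of reference inhibitor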). As to conditions: recombinant CYP1A2, luciferin-ME demethylation, luminescence; series mostly up to 11.4 µM. The method, boiled down: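 Read-out is luminescence from luciferin produced by CYP1A2 demethylation of Luciferin-ME (100uM, at Km). Detection reagent stopped the 60 min NADPH-dependent reaction; signals were normalized to 57 uM furafylline.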

Assay [4] is described as follows: Stat Signaling Pathway (AID 446).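 Further: ME-180 cervical cancer cells given 40 pM IL-6 alongside compound; SIE-controlled beta-lactamase reporter measured as 460/530 nm FRET emission ratio; on the % scale 0 is the no-effect control and ±100 the full control effect.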 The following applies: ME-180 (cervical carcinoma) SIE beta-lactamase reporter, IL-6 stimulated, 5 h; at 7.69 µM (top of the series) unless noted. The method, boiled down: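 Compound effects on IL-6-induced STAT reporter activity were measured in ME-180 cells. After overnight culture, cells were co-treated with 40 pM IL-6 for 5 hrs before beta-lactamase substrate loading at room temperature.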

Assay [5] has as its target Glucocorticoid receptor (Homo sapiens) (UniProt P04150). Put plainly: GR-GFP Redistribution (AID 450;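 active means compounds whose dose series gives a full or clear partial fitted curve of increased nuclear translocation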; further: potency means the concentration at half of the fitted maximal effect). The following applies: U2OS GR-GFP nuclear translocation, laser cytometry, 2 h.
For assay [6] the target is unchanged. Put plainly: GR-EFC Redistribution (AID 451; calls by dose curve; further: potency means the concentration at half of the fitted maximal effect). As to conditions: CHO-K1 GR-EFC translocation, beta-gal luminescence, 2 h. The method, boiled down:
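Translocation of GR-ED fusion to nuclear EA restores b-gal, read by luminescence after 1 h room-temperature detection. Engineered CHO-K1 biosensor cells, 1,000/well, exposed 2 h at 37 C to titrations up to 46 uM final.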

In assay [7] the target is Mitogen-activated protein kinase 10 (Mus musculus) (UniProt Q61831). Put plainly: JNK3 AlphaScreen Assay (AID 530).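 Further: kinase came from lysate of stimulated human HepG2 cells; signal reports phosphorylation of biotinylated GST-cJun 1-79 at Ser73 with 10 µM ATP; on the % scale 0 is the no-effect control and ±100 the full control effect.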 As to conditions: JNK3 lysate, c-Jun phosphorylation; series mostly up to 11.4 µM. The method, boiled down: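 Kinase buffer: 20 mM Tris-HCl pH 7.6, 10 mM MgCl2, 1 mM DTT, 0.1 mM Na3VO4, 0.01% Tween-20; ATP 10 uM. Substrate biotin-GST-cJun(1-79), enzyme from activated HepG2 lysates. Detection by Ser73 phospho-antibody AlphaScreen.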

In assay [8] the target is 3',5'-cyclic-AMP phosphodiesterase 4B (Homo sapiens) (UniProt Q07343). Put plainly: qHTS Assay for Inhibitors of PDE-IV (AID 607; active means well fitted activation curve with a large enough effect in the main read-out, with a control signal flat, not every such curve was filed as active; further: % of control where 0% means no effect). The following applies: HEK293 ACTOne CNG channel cells, membrane potential fluorescence; series mostly up to 22.9 µM. The method, boiled down: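 ACTOne HEK293 cells carry a modified cAMP-gated CNG channel and express endogenous PDE4; plated 1000 cells/well, compounds up to 22.9 uM final. Membrane-potential dye fluorescence (ex 535/em 590) was read; parental cells received 10 uM forskolin + 100 uM RO 20-1724.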

Assay [9] deals with Cytochrome P450 2C9 (Homo sapiens) (UniProt P11712). Put plainly: qHTS Assay for Inhibitors and Substrates of Cytochrome P450 2C9 (AID 883; active means well fitted curve in the direction sought with a large enough effect; an effect the other way counts as inactive or inconclusive; further: potency means the concentration at half of the fitted maximal effect; nearly all actives have a fitted effect of over 60% in size). As to conditions: recombinant CYP2C9, luciferin-H luminescence, 60 min; series mostly up to 11.4 µM. The method, boiled down:
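Turnover of Luciferin-H (100uM, KM) by 10nM human CYP2C9 was measured over 60 min at 37C with NADPH regeneration; inhibitors and some substrates reduce luminescence. Data normalized to sulphaphenazole 57uM.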

For assay [10], the target named is Cytochrome P450 3A4 (Homo sapiens) (UniProt P08684). As to the kind of experiment: qHTS Assay for Inhibitors and Substrates of Cytochrome P450 3A4 (AID 884; active means well fitted curve in the direction sought with a large enough effect; an effect the other way counts as inactive or inconclusive; further: potency means the concentration at half of the fitted maximal effect; nearly all actives have a fitted effect of over 50% in size). The following applies: recombinant CYP3A4, Luciferin-PPXE luminescence; series mostly up to 57.1 µM. The method, boiled down: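 Luminescent readout of luciferin produced by CYP3A4 (20 nM) dealkylation of Luciferin-PPXE, 25 uM (its KM). NADPH-driven reaction ran 60 min at RT after 10 min compound preincubation; data scaled to 57 uM ketoconazole as 100% inhibition.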
(Quantitative high-throughput screening tests each substance at several concentrations.)

For assay [11] the target is unchanged. As to the kind of experiment: qHTS Assay for Activators of Cytochrome P450 3A4 (AID 885; active means well fitted curve in the direction sought with a large enough effect; an effect the other way counts as inactive or inconclusive; further: nearly all actives have a fitted effect of over 65% in size). As to conditions: recombinant CYP3A4, Luciferin-PPXE luminescence, 60 min; series mostly up to 11.4 µM. The method, boiled down:
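CYP3A4 activity: Luciferin-PPXE O-dealkylation, 25uM substrate, 200mM KPO4, RT throughout. Read-out is luciferase luminescence; higher values reflect activation.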

Assay [12] addresses Cytochrome P450 2C19 (Homo sapiens) (UniProt P33261). Put plainly: qHTS Assay for Inhibitors and Substrates of Cytochrome P450 2C19 (AID 899; active means well fitted curve in the direction sought with a large enough effect; an effect the other way counts as inactive or inconclusive; further: potency means the concentration at half of the fitted maximal effect; nearly all actives have a fitted effect of over 60% in size). The following applies: recombinant CYP2C19, luciferin-H EGE luminescence; series mostly up to 11.4 µM. The method, boiled down: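 Reactions contain 5nM enzyme, 10uM Luciferin-H EGE (KM) and 50mM KPO4; compound preincubates 10 min at 37C, NADPH regeneration starts turnover for 60 min. Luminescence after detection reagent gives activity.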

For assay [13], the target named is Cytochrome P450 2D6 (Homo sapiens) (UniProt P10635). As to the kind of experiment: qHTS Assay for Inhibitors and Substrates of Cytochrome P450 2D6 (AID 891; active means well fitted curve in the direction sought with a large enough effect; an effect the other way counts as inactive or inconclusive; further: potency means the concentration at half of the fitted maximal effect; nearly all actives have a fitted effect of over 60% in size). As to conditions: recombinant CYP2D6, luciferin-ME EGE luminescence; series mostly up to 11.4 µM. The method, boiled down:
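Luminescent read-out of luciferin formed by 5 nM human CYP2D6 demethylating 30 uM Luciferin-ME EGE (Km level) over 60 min at room temperature after NADPH regeneration addition. Data normalized to full inhibition by 1.43 uM quinidine.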

Cytochrome P450 1A2 (Homo sapiens), sequence (P05177 whole entry, looked up): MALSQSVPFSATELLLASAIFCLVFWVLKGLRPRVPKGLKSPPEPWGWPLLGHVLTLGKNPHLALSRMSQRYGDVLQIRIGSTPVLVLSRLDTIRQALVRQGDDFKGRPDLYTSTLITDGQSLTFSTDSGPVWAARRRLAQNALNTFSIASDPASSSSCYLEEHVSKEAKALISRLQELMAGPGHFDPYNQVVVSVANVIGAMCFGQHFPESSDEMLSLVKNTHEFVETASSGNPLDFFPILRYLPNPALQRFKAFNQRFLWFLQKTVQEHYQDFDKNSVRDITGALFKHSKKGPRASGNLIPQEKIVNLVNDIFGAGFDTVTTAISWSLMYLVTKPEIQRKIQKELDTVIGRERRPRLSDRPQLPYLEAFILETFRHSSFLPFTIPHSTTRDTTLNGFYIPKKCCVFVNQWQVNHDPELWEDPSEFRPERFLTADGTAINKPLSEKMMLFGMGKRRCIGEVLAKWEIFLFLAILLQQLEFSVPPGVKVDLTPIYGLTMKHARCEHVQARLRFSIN
3',5'-cyclic-AMP phosphodiesterase 4B (Homo sapiens), sequence (Q07343 whole entry, looked up): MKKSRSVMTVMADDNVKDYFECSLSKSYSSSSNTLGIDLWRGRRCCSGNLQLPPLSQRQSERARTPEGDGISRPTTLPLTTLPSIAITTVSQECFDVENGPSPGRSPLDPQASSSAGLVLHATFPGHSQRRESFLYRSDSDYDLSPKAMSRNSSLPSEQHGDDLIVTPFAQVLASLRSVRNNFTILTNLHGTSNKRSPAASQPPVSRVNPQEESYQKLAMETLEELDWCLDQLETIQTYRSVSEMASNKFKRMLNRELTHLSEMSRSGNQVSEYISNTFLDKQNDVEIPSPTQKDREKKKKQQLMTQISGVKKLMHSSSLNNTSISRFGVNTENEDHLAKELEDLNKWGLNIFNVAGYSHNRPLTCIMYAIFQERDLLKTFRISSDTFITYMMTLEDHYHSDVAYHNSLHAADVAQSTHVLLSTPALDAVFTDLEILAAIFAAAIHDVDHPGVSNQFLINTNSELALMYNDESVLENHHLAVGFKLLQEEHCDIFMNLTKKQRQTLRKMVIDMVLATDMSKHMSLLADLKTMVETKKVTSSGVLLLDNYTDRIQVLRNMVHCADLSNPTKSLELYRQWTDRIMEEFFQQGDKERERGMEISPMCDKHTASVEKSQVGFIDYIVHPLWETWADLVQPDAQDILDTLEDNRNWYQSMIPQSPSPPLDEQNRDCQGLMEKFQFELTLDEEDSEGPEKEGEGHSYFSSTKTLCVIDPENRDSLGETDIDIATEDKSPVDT
Cytochrome P450 3A4 (Homo sapiens), sequence (P08684 whole entry, looked up): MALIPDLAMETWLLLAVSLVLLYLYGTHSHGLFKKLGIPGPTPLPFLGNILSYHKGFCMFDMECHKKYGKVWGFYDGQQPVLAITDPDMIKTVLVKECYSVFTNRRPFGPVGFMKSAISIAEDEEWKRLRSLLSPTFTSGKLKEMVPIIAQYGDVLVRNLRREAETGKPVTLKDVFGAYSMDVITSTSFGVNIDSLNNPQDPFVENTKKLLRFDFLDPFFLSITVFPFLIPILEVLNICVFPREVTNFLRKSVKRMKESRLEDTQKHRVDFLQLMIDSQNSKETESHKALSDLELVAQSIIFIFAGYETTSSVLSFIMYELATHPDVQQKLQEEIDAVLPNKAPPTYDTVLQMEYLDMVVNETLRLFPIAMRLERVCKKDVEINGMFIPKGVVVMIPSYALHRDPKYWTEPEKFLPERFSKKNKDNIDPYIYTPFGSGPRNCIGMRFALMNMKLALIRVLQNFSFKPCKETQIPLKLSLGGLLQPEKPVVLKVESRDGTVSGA
Lysosomal acid glucosylceramidase (Homo sapiens), sequence (P04062 whole entry, looked up): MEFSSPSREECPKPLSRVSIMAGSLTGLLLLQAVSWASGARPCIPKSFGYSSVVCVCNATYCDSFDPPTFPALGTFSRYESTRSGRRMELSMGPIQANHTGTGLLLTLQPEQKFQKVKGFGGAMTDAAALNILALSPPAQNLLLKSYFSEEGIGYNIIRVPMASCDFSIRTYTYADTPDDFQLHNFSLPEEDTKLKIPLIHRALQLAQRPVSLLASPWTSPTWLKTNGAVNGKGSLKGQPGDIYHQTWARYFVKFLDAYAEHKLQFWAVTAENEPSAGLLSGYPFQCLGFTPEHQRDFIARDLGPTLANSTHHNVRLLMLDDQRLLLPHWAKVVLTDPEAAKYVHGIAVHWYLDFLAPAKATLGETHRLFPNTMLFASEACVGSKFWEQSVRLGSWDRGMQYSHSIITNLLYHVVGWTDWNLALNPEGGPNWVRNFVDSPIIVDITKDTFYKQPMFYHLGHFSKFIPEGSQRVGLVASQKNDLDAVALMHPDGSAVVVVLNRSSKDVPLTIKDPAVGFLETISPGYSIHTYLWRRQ
Glucocorticoid receptor (Homo sapiens), sequence (P04150 whole entry, looked up): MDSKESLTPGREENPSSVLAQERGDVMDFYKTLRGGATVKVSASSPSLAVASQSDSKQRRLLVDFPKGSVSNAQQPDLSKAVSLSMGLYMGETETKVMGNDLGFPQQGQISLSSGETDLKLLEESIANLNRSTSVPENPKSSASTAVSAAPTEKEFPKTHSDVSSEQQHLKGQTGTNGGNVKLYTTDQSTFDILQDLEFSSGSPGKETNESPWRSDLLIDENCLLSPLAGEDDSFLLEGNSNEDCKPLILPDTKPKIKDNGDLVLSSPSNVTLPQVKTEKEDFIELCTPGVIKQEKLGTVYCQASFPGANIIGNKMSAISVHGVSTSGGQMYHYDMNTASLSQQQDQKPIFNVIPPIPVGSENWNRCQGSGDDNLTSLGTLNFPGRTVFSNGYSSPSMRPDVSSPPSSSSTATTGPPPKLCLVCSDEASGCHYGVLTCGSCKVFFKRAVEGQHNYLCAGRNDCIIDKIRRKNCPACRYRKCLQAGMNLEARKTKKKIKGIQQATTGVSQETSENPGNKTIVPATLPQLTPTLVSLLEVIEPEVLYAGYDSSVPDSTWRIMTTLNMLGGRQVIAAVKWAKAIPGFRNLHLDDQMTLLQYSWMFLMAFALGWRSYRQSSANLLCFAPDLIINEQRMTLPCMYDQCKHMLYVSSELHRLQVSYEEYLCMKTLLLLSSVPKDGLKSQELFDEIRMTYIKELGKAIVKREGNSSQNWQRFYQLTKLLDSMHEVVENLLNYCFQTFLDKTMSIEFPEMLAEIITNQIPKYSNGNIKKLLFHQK
Cytochrome P450 2C19 (Homo sapiens), sequence (P33261 whole entry, looked up): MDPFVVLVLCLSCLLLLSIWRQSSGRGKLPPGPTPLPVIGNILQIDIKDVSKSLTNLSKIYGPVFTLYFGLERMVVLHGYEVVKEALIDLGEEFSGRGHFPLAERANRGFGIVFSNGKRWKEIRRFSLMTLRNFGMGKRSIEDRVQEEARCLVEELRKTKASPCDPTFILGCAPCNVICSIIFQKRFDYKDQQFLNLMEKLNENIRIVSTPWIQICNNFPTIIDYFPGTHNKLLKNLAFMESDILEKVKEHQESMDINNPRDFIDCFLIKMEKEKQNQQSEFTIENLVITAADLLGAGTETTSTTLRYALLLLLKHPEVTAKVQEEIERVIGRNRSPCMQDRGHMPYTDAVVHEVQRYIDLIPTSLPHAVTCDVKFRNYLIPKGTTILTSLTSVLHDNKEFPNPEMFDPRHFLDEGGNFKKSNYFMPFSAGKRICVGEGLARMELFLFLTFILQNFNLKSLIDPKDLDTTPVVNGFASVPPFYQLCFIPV
Cytochrome P450 2C9 (Homo sapiens), sequence (P11712 whole entry, looked up): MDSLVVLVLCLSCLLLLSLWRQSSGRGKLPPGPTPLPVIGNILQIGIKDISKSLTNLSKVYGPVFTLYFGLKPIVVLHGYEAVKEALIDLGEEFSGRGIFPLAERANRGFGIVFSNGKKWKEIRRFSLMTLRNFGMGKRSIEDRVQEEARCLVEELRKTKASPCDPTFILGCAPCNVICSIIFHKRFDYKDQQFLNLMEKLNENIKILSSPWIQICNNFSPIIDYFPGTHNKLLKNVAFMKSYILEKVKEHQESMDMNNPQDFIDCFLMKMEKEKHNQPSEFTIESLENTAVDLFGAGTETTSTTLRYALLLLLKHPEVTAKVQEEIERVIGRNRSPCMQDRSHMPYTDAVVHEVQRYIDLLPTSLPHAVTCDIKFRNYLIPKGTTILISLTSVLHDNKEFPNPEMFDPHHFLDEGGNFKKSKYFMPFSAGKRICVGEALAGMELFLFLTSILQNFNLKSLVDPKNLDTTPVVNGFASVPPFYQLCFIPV
Cytochrome P450 2D6 (Homo sapiens), sequence (P10635 whole entry, looked up): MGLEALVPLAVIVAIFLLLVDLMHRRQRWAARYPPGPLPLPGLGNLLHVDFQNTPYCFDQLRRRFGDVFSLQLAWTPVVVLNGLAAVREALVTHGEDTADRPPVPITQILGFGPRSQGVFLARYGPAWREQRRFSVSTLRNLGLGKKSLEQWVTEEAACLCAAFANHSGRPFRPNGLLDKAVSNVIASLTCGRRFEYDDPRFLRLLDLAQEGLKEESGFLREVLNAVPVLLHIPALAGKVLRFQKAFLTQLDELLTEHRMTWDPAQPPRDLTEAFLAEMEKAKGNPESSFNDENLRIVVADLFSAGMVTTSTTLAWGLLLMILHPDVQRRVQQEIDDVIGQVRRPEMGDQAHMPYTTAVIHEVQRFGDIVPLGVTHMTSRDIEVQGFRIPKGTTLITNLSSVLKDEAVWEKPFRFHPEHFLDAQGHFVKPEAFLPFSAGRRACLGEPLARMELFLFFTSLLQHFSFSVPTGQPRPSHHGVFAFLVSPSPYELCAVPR

As to `Cc1cc(O)c(C(C)C)cc1N=Cc1ccccc1O`, the Potency is more than 11.4 µM in assay [1]; 1.58 µM (active) in assay [3]; more than 46 µM in [5]; more than 9.22 µM in [6]; 0.631 µM (active) in assay [9]; 3.16 µM (active) in assay [10]. Moreover, the Potency in assay [12] was 0.398 µM (active). In addition, the activity change, negative = inhibition in assay [2] is 7.1%. For the same compound, in [4], the activity, negative = inhibition was -2.05%. The Potency result in assay [7], in [8] and in assay [11] was “inactive” throughout.

Regarding `c1ccc([P+](CC[P+](c2ccccc2)(c2ccccc2)c2ccccc2)(c2ccccc2)c2ccccc2)cc1`, the Potency in assay [1] was more than 11.4 µM; in [5], more than 46 µM; in [6] it was more than 9.22 µM. Further, in assay [2], the activity change, negative = inhibition is 1.2%. Besides, the Potency result in assay [3], in assay [7] and in assay [8] was “inactive” throughout. In addition, the activity, negative = inhibition in assay [4] was 7.49%.

`C[C@]1(O)CC[C@H]2[C@H]3CC=C4N5CCN=C5CC[C@@]4(C)[C@H]3CC[C@@]21C`: the Potency is more than 11.4 µM in [1], more than 46 µM in assay [5] and more than 9.22 µM in assay [6]. Moreover, the activity change, negative = inhibition in assay [2] was -0.00324%; in [3] it was -12.8% [at 2.29 µM]. Further, the activity, negative = inhibition in [4] was -6.8%. The Potency entry in assay [7] and in [8] was “inactive” throughout.

`CCN(CC)CC[n+]1ccc2c(C)c3[nH]c4ccc(O)cc4c3c(C)c2c1`: the Potency in [1] was more than 11.4 µM; in assay [3], 3.16 µM (active); in assay [5], more than 46 µM; in assay [6] it was more than 9.22 µM. Further, the activity change, negative = inhibition in [2] is 0.748%. The activity, negative = inhibition in assay [4] is 26.1%. The Potency entry in assay [7] and in assay [8] was “inactive” each time.

Take `CC(C)c1ccc(/C(C(=O)O)=C(\O)C(=O)O)cc1`: the Potency was more than 11.4 µM in assay [1], more than 46 µM in [5] and more than 9.22 µM in [6]. Moreover, in assay [2], the activity change, negative = inhibition is -1.43%. Further, the Potency result in assay [3], in assay [7] and in assay [8] was “inactive” in each case. The activity, negative = inhibition in assay [4] is -0.351%.

With `O[C@@H](c1cc([C@@]23C[C@H]4CC[C@@H]2C[C@H](C4)C3)nc2c(Cl)cc(Cl)cc12)[C@@H]1CCCCN1`, the values for the Potency in [1], in assay [5] and in assay [6] were more than 11.4 µM, more than 46 µM and more than 9.22 µM, respectively. In addition, the figures for the activity change, negative = inhibition in assay [2] and in assay [3] were 1.64% and -10.5% [at 2.29 µM], respectively. In assay [4], the activity, negative = inhibition is 0.88%. Also, the Potency result in assay [7] and in assay [8] was “inactive” in each case.

As for `c1ccc(SC(Sc2ccccc2)c2ccc3c(c2)OCO3)cc1`, the Potency in [1] is more than 11.4 µM; in [3], 0.501 µM (active); in [5], more than 46 µM; in assay [6] it was more than 9.22 µM; in assay [9], 3.16 µM (active); in assay [10], 2.51 µM (active). In addition, the values for the Potency in assay [13] and in assay [12] were 3.16 µM (active) and 0.0316 µM (active), respectively. Further, in assay [2], the activity change, negative = inhibition is -9.51%. Further, the activity, negative = inhibition in assay [4] is -12%. Besides, the Potency entry in assay [7], in [8] and in [11] was “inactive” in each case.

Take `Cc1ccc(C)c(/C(=N\N=C(N)N)C2CC2)c1`: the Potency was more than 11.4 µM in [1], more than 46 µM in assay [5] and more than 9.22 µM in assay [6]. Moreover, the values for the activity change, negative = inhibition in assay [2] and in assay [3] were -1.56% and 1.1% [at 2.29 µM], respectively. Also, the activity, negative = inhibition in assay [4] is 4.46%. In addition, the Potency entry in [7] and in [8] was “inactive” throughout.
